Assay results: PubChem BioAssay (NCI)
Compounds without any hit were thinned out: in the full panel of roughly 79,000, 15% have a hit. Calls of active or inactive are those of the source. Rule as the data show it: active = growth inhibition above about 70%; inactive = the rest.

Columns and labels:
[1] = NCI Yeast Anticancer Drug Screen. Data for the rad50 strain (AID 155);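 also: 0% = growth of vehicle-only cultures of the same strain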; conditions: S. cerevisiae rad50 strain growth inhibition, hits give high values
Summary of the method: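 Compounds were tested on a yeast strain with an engineered DNA damage repair alteration; the reported value is growth inhibition normalised to vehicle treatment.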

[2] = NCI Yeast Anticancer Drug Screen. Data for the mec2-1 strain (AID 157); conditions: S. cerevisiae mec2-1 strain, hits give high values
Summary of the method: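 Compounds were applied to mec2-1 yeast cells. Their growth was then compared with that of vehicle-treated cultures to give growth inhibition.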

[3] = NCI Yeast Anticancer Drug Screen. Data for the sgs1 mgt1 strain (AID 161);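 also: 0% = growth of cultures given vehicle only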; conditions: S. cerevisiae sgs1 mgt1 strain, hits give high values
Summary of the method: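 This yeast growth screen uses a strain with defined DNA-repair lesions; compound-treated growth is compared with vehicle-treated growth.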

[4] = NCI Yeast Anticancer Drug Screen. Data for the cln2 rad14 strain (AID 165);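 also: 0% = growth equal to vehicle treated cultures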; conditions: S. cerevisiae cln2 rad14 strain, hits give high values
Summary of the method: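 Strain: cln2 rad14 yeast, altered in cell cycle control and DNA damage repair. Read-out: growth inhibition vs vehicle.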

[5] = NCI Yeast Anticancer Drug Screen. Data for the bub3 strain (AID 167); conditions: S. cerevisiae bub3 mutant strain, hits give high values
Summary of the method: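 Growth of a checkpoint-deficient yeast mutant is measured after compound exposure. Values represent inhibition relative to vehicle.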

[6] = NCI Yeast Anticancer Drug Screen. Data for the mlh1 rad18 strain (AID 175); conditions: S. cerevisiae mlh1 rad18 strain growth inhibition, hits give high values
Summary of the method: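 A repair-deficient yeast strain is exposed to test compound, and growth is scored relative to vehicle-treated controls.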

[7] = at 5.0 µM (retest, dose inferred, filed as 0.5)
[8] = at 50.0 µM (retest, dose inferred, filed as 5.0)

Measured: growth inhibition

CCOC(=O)CC(N)CC(=O)OCC
inactive: [1]; [7] -142% | [1]; [8] -157% | [2]; [7] -47% | [2]; [8] -49% | [2]; at 50.0 µM 39.1% | [3]; [7] -56% | [3]; [8] -64% | [3]; at 50.0 µM -1.35% | [4]; [7] -53% | [4]; [8] -53% | [4]; at 50.0 µM -4.7% | [5]; [7] -67% | [5]; [8] -79% | [6]; [7] -110% | [6]; [8] -113% | [6]; at 50.0 µM 44.5%
active: [1]; at 50.0 µM 94.8% | [5]; at 50.0 µM 75.2%

CC12CCC(=O)C=C1CCC1C2C(O)CC2(C)C(c3csc(N)n3)CCC12 (stereo not given)
active: [1]; [8] 98% | [1]; at 50.0 µM 98.8% | [2]; [8] 98% | [2]; at 50.0 µM 96.8% | [3]; [8] 97% | [3]; at 50.0 µM 98% | [4]; [8] 90% | [4]; at 50.0 µM 94.5% | [5]; [8] 97% | [5]; at 50.0 µM 96.8% | [6]; [8] 96% | [6]; at 50.0 µM 96%
inactive: [1]; [7] 58% | [2]; [7] 17% | [3]; [7] 49% | [4]; [7] 23% | [5]; [7] 27% | [6]; [7] 38%

O=C(CBr)Nc1ccc(Cc2ccc(NC(=O)CBr)cc2)cc1
inactive: [1]; [7] 11% | [1]; [8] -4% | [2]; [7] 20% | [2]; [8] 0% | [3]; [7] 35% | [3]; [8] -4% | [4]; [7] 24% | [4]; [8] -2% | [5]; [7] 17% | [5]; [8] 0% | [6]; [7] 25% | [6]; [8] 1%
active: [1]; at 50.0 µM 97.3% | [2]; at 50.0 µM 98.7% | [3]; at 50.0 µM 98.2% | [4]; at 50.0 µM 97.1% | [5]; at 50.0 µM 98.1% | [6]; at 50.0 µM 97.2%

COc1cc2c[n+](C)c3c4cc(OC)c(OCc5ccccc5)cc4c(OCc4ccccc4)cc3c2cc1OC
active: [1]; [8] 96% | [2]; [8] 93% | [3]; [8] 94% | [4]; [8] 91% | [4]; at 50.0 µM 96.6% | [5]; [8] 95% | [5]; at 50.0 µM 93.5% | [6]; [8] 95%
inactive: [1]; [7] 33% | [1]; at 50.0 µM 59.4% | [2]; [7] 14% | [2]; at 50.0 µM 53.7% | [3]; [7] 0% | [3]; at 50.0 µM 51.1% | [4]; [7] 5% | [5]; [7] 16% | [6]; [7] 18% | [6]; at 50.0 µM 65.8%

O=[N+]([O-])c1cccc(S(=O)(=O)Nc2cccc3ccccc23)c1
inactive: [1]; [7] 4% | [2]; [7] 1% | [3]; [7] 2% | [4]; [7] 4% | [5]; [7] 1% | [6]; [7] -3%
active: [1]; [8] 97% | [1]; at 50.0 µM 99% | [2]; [8] 98% | [2]; at 50.0 µM 99.2% | [3]; [8] 97% | [3]; at 50.0 µM 99.2% | [4]; [8] 98% | [4]; at 50.0 µM 99.2% | [5]; [8] 97% | [5]; at 50.0 µM 99.2% | [6]; [8] 97% | [6]; at 50.0 µM 98.7%

C=CCOc1ccc(-c2ccccc2)cc1C(=O)NC
inactive: [1]; [7] -9% | [1]; [8] -5% | [1]; at 50.0 µM 1.25% | [2]; [7] 2% | [2]; [8] -6% | [2]; at 50.0 µM 6.3% | [3]; [7] -2% | [3]; [8] 20% | [3]; at 50.0 µM 5.1% | [4]; [7] -42% | [4]; [8] -5% | [4]; at 50.0 µM 8.95% | [5]; [7] -3% | [5]; [8] 8% | [5]; at 50.0 µM 42.9% | [6]; [7] -3% | [6]; [8] 20% | [6]; at 50.0 µM 22.1%

CC(C)CCCCCCCCCCCCC(=O)NCC(=O)NC1C(O)C(O)C(Nc2ncnc3nc[nH]c23)OC1C(O)CO (stereo not given)
inactive: [1]; [7] 25% | [1]; [8] 53% | [1]; at 50.0 µM 34.5% | [2]; [7] 26% | [2]; [8] 46% | [2]; at 50.0 µM 25.9% | [3]; [7] 7% | [3]; [8] 43% | [3]; at 50.0 µM 52.2% | [4]; [7] 5% | [4]; [8] -14% | [4]; at 50.0 µM 47.9% | [5]; [7] 18% | [5]; [8] 63% | [5]; at 50.0 µM 52.4% | [6]; [7] 44% | [6]; [8] 63% | [6]; at 50.0 µM 53.9%

O=C(NCCCNCCCCNCCCNC(=O)c1cc(-c2ccccc2)nc2ccccc12)c1cc(-c2ccccc2)nc2ccccc12
inactive: [1]; [7] 49% | [2]; [7] 25% | [3]; [7] 34% | [4]; [7] 30% | [5]; [7] 33% | [5]; [8] 64% | [6]; [7] 46%
active: [1]; [8] 98% | [1]; at 50.0 µM 90.2% | [2]; [8] 99% | [2]; at 50.0 µM 93.2% | [3]; [8] 99% | [3]; at 50.0 µM 92.8% | [4]; [8] 98% | [4]; at 50.0 µM 91.1% | [5]; at 50.0 µM 92.2% | [6]; [8] 99% | [6]; at 50.0 µM 90%

CCCCCCCCCCCC(=O)NC(CCC(=O)O)C(=O)O (stereo not given)
inactive: [1]; [7] 4% | [1]; [8] -2% | [1]; at 50.0 µM -6.05% | [2]; [7] -19% | [2]; [8] -12% | [2]; at 50.0 µM -8% | [3]; [7] -3% | [3]; [8] -1% | [3]; at 50.0 µM 5.95% | [4]; [7] -5% | [4]; [8] -9% | [4]; at 50.0 µM 49.4% | [5]; [7] -7% | [5]; [8] 0% | [5]; at 50.0 µM -2.15% | [6]; [7] -18% | [6]; [8] -8% | [6]; at 50.0 µM 5.1%

Cc1cc(C[P+](c2ccccc2)(c2ccccc2)c2ccccc2)c(C)cc1C[P+](c1ccccc1)(c1ccccc1)c1ccccc1
inactive: [1]; [7] 4% | [1]; [8] 66% | [2]; [7] -9% | [2]; [8] 49% | [3]; [7] 1% | [3]; [8] 61% | [4]; [7] 3% | [4]; [8] 32% | [5]; [7] 3% | [5]; [8] 66% | [6]; [7] 1%
active: [1]; at 50.0 µM 95.1% | [2]; at 50.0 µM 96.7% | [3]; at 50.0 µM 91.6% | [4]; at 50.0 µM 82.5% | [5]; at 50.0 µM 92.1% | [6]; [8] 86% | [6]; at 50.0 µM 94.5%
